Results as given in PubChem BioAssay AID624296 (National Center for Advancing Translational Sciences (NCATS), 2012).
Hit rate of the full screen: of about 350,000 compounds, about 9,900 (2.8%) were called active. Another 15% or so got no clear call; they are omitted. The sample holds actives, similar compounds and a random draw of the others, so the mix is not that of the screen. The call rests on the fitted dose curve; in most records, active means well fitted activation curve with a large enough effect; inconclusive means small, poorly fitted or top-dose-only effect; inactive means no such curve, though single readings can be large or run the other way.

Assay: A quantitative high throughput screen for small molecules that induce DNA re-replication in MCF 10a normal breast cells. Further: nearly all actives have a fitted effect of over 50% in size. On activity, positive = re-replication: % of control where 0% means no effect.
Details: MCF 10A DNA re-replication, Hoechst nuclear intensity, 48 h; series mostly up to 46.1 µM; activity, positive = re-replication: at the top concentration
Description: H Molecular Libraries Probe Production Network [MLPCN]
NIH Chemical Genomics Center [NCGC]
Assay Provider: Melvin DePamphilis, NICHD, NIH
Eukaryotic cells normally restrict genome duplication to once per cell division. When this process is aberrant, DNA re-replication occurs when cells reinitiate DNA replication before the first round of replication is complete. DNA re-replication induces the DNA damage response, arrests cell proliferation, and triggers apoptosis. The cell cycle components cyclin A, Cdt-1, Cdc6 and geminin are critical regulators of this process and their misregulation results in DNA re-replication in normal and cancer cells. To identify compounds that induce re-replication in normal cells, an image-based assay was used to measure DNA content of nuclei, as detected by the fluorescent DNA binding dye, Hoechst. Cell nuclei were imaged by a fluorescence scanning plate imager and compounds that induce DNA re-replication were identified by the increase of nuclei with elevated fluorescence intensity
For screening, 250 cells in 5 uL/well were dispensed into black clear 1536-well plates (Aurora) using a solenoid-based dispenser. Following transfer of 23 nL compound or DMSO vehicle by a pin tool, the plates were incubated 48 hr at 37 C and 5% CO2. After addition of 1 uL/well Hoescht stain, the plates were incubated 40 min at 37 C, 5% CO2 and total intensity of fluorescent objects (nuclei) were enumerated by an Acumen Explorer Ex3 (TTP LabTech) fluorescence scanning plate imager (405 nm excitation, 500-530 nm emission).
Keywords: NIH Roadmap, MLPCN, MLI, MLSMR, qHTS, NCGC, DNA replication, cancer
Potency means the concentration at half of the fitted maximal effect.

SMILES	Potency	activity, positive = re-replication
CCOC(=O)C1(c2ccccc2)CCN(CC(O)c2ccc(NC(C)=O)cc2)CC1 (stereo not given)	–	-0.895% (inactive)
CNC(C)[C@@H](O)c1ccccc1 (stereo not given in full)	–	4.33% (inactive)
CCN1C(=O)NC(=O)C2(CCCC2)C1=O	–	1.74% (inactive)
C=CCN1CCC23c4c5ccc(O)c4O[C@H]2C(=O)CC[C@@]3(O)C1C5 (stereo not given in full)	–	4.94% (inactive)
CC(=O)OC1C([N+]2(C)CCCCC2)C[C@H]2C3CC[C@H]4C[C@H](OC(C)=O)C([N+]5(C)CCCCC5)CC4(C)C3CCC12C (stereo not given in full)	–	-4.37% (inactive)
CC[N+]1(CCOC(=O)C(O)(c2ccccc2)c2ccccc2)CCCCC1	–	-0.489% (inactive)
O=c1[nH]c(CN2CC=C(c3ccccc3)CC2)nc2scc(-c3cccs3)c12	25.9 µM (active)	–
NC(=O)Cn1cc(C(=O)c2ccccc2F)c2ccccc21	0.58 µM (active)	–
CC[C@]1(C(=O)OC)[C@H]2C(=O)N(Cc3ccccc3)C(=O)[C@H]2[C@H]2CN=C(SCc3ccc(C#N)cc3)N21	–	5.65% (inactive)
O=[N+]([O-])c1cnc2ccc3ccccc3c2c1	–	1.89% (inactive)
Brc1cc(Br)c(Oc2cc(Br)c(Br)cc2Br)cc1Br	14.6 µM (active)	–
CN(C)CC1Oc2ccccc2OC1(O)c1ccccc1 (stereo not given)	2.59 µM (active)	–
Cc1ncc(CC(=O)n2cc(C(=O)c3cc(Cl)ccc3O)cn2)s1	10 µM (active)	–
CCC(=O)c1ccc(OCC(=O)N2CCN(CC(=O)Nc3ccc(C)cc3)CC2)cc1	–	-12.2% (inactive)
CC1([N+](=O)[O-])COP(=O)(Nc2ccc(F)cc2)OC1 (stereo not given)	–	0.716% (inactive)
COc1cc(Cn2c(N)c(C(=O)NCc3ccco3)c3nc4ccccc4nc32)cc(OC)c1OC	2.31 µM (active)	–
O=c1c2ccccc2nc(-c2ccco2)n1-c1ccc(Br)cn1	–	28.7% (inactive)
c1ccc(C(CN2CCCCC2)c2ccccc2)cc1	–	0.205% (inactive)
O=c1c2ccccc2nc(/C=C/c2ccco2)n1-c1ccccc1O	23.1 µM (active)	–
Cc1ncsc1CCCl	–	-2.7% (inactive)
COc1cc(-n2c(=S)[nH]c3ccc(C)cc3c2=O)c(Cl)cc1Cl	13 µM (active)	–
CCc1ccc(OCC(=O)N2CCN(CC(=O)Nc3ccccc3Cl)CC2)cc1	–	9.38% (inactive)
CNCC[C@H](Oc1ccc(C(F)(F)F)cc1)c1ccccc1	–	-31.5% (inactive)
C/C(=N/O)c1ccc2ccc3ccccc3c2c1	25.9 µM (active)	–

SMILES	Potency	activity, positive = re-replication
CCOc1ccc(CN(CCCl)CCCl)cc1C(=O)OC	–	27.9% (inactive)
O=C1NC(=O)C(CCOc2ccccc2)(CCc2ccccc2)C(=O)N1	–	16.8% (inactive)
CC(CC(C#N)(c1ccccc1)c1ccccc1)N1CCCCC1 (stereo not given)	–	1.98% (inactive)
C[C@]12CC[C@H](O)CC1=C([N+](=O)[O-])CC1C2CC[C@@]2(C)C1CC[C@@H]2O (stereo not given in full)	–	-1.74% (inactive)
Cn1cc(C(=O)OCC(=O)N2CCCC2)c2ccccc21	–	-5.31% (inactive)
COc1c(O)ccc2c1-c1c3c(cc4c1C(C2)N(C)CC4)OCO3 (stereo not given)	–	2.18% (inactive)
Cc1cccc([C@H](C)c2cnc[nH]2)c1C	–	-1.12% (inactive)
C[C@]12CCC3C(CC[C@H]4[C@H](O)[C@H](O)CC[C@]34C)C1CCC2=O (stereo not given in full)	–	-8.95% (inactive)
Oc1ccc2c3c1OC1[C@H](O)CC[C@@]4(O)[C@@H](C2)N(CC2CC2)CC[C@]314 (stereo not given in full)	inactive	–
CCNC[C@H](O)c1cccc(O)c1	–	2.78% [at 20.6 µM] (inactive)
Cc1cc2ccccn2c1C(C[N+](=O)[O-])c1c(F)cccc1Cl (stereo not given)	3.26 µM (active)	–
CN=C(NC#N)NCCSCc1nc[nH]c1C	inactive	–
N#Cc1ccc(Cn2cc(C(=O)c3ccco3)c3ccccc32)cc1	–	9.12% (inactive)
CCC1(c2ccccc2)C(=O)NC(=O)N(C)C1=O (stereo not given)	–	-1.92% (inactive)
CCNc1nc2[nH]c(=O)c3c(c2s1)OC(N)=C(C#N)C3c1cccs1 (stereo not given)	–	-7.38% (inactive)
CC1CCCN1CCC(C(N)=O)(c1ccccc1)c1ccccc1 (stereo not given)	–	-16.2% (inactive)
Cc1cc(C)c2c(c1)NP(=S)(c1ccccc1)N2 (stereo not given)	–	0.425% (inactive)
N#CC1=C(N)Oc2c(c(=O)oc3ccccc23)C1c1ccccc1OC(=O)c1cccs1 (stereo not given)	20.6 µM (active)	–
CC(=O)C1(O)CCC2C3CCC4=C(Cl)C(=O)CCC4(C)C3CCC21C (stereo not given)	–	-1.71% (inactive)
Cc1cc(-c2ccc(N)c(C)c2)ccc1N	–	1.97% (inactive)
C=C(C)C1(CCCC)C(=O)NC(=S)NC1=O	–	-1.56% (inactive)
CCOC(=O)CC(SP1(=S)OCC2(CCCCO2)C(C2CCCCO2)O1)C(=O)OCC (stereo not given)	–	5.67% (inactive)
COc1ccc(C2CC(c3cccs3)=NN2c2nc(C)c(C(C)=O)s2)cc1OC (stereo not given)	3.26 µM (active)	–
Nc1ccc(Cc2ccc(N)c(Cl)c2)cc1Cl	–	9.77% (inactive)

SMILES	Potency	activity, positive = re-replication
CCOC(=O)c1c(N)n(CCN2CCOCC2)c2nc3ccccc3nc12	–	5.89% (inactive)
CCC(=O)OC(Cc1ccccc1)(c1ccccc1)C(C)CN(C)C (stereo not given)	–	1.9% (inactive)
C[C@@H]1C[C@@H]2O[C@H]2/C=C\C=C\C(=O)Cc2c(Cl)c(O)cc(O)c2C(=O)O1	9.2 µM (active)	–
COC(=O)[C@@H]1C(OC(=O)c2ccccc2)CC2CCC1N2C (stereo not given in full)	–	-11.5% (inactive)
O=C1NC(=O)C(Cc2ccccc2)C(=O)N1	–	7.99% (inactive)
CN1CCCC(=C(c2cccs2)c2cccs2)C1	–	13.4% (inactive)
O=C(N/N=C/c1ccc([N+](=O)[O-])o1)c1cc([N+](=O)[O-])cc([N+](=O)[O-])c1O	–	-1.45% (inactive)
C[C@]12CCCCC1=CC(=O)C1C2CC[C@@]2(C)C1C[C@@H](F)[C@@H]2O (stereo not given in full)	–	4.37% (inactive)
COc1ccc2c(c1)NP(=S)(c1ccccc1)N2 (stereo not given)	–	0.0619% (inactive)
COC1=C[C@@H]2[C@@H]3Cc4ccc(OC)c(O)c4[C@]2(CCN3C)CC1=O	–	-6.99% (inactive)
CCC1(CC(C)c2ccccc2)C(=O)NC(=O)NC1=O (stereo not given)	–	-24% (inactive)
CC1C(=O)OC2CCN3CC=C(COC(=O)C(C)(O)C1(C)O)C23 (stereo not given)	–	-2.57% (inactive)
COc1ccc2c3c1O[C@H]1C[C@@H](O)C=C[C@@]31CCN(C)C2	inactive	–
c1cc2c(cc1C1OCC3C(c4ccc5c(c4)OCO5)OCC13)OCO2 (stereo not given)	–	-0.791% (inactive)
c1ccc2sc(SNC3CCCCC3)nc2c1	–	0.201% (inactive)
Cc1nc2ccccc2c(=O)n1-c1ccc(Cl)cc1Cl	–	7.11% (inactive)
CCOC(=O)c1c(N)n(Cc2ccccc2)c2nc3ccccc3nc12	–	-4.73% (inactive)
C/C(CCc1c[nH]c2ccccc12)=N\O	–	-0.423% (inactive)
COc1cc(OC)cc(C2(C#N)CCN(C)CC2)c1	–	-5.67% (inactive)
C[C@]12CCC3C(CC[C@H]4[C@H](O)[C@H](O)CC[C@]34C)C1CC[C@@H]2O (stereo not given in full)	–	4.54% (inactive)
COc1ccc2cc1Oc1ccc(cc1)C[C@H]1c3cc(c(OC)cc3CCN1C)Oc1c(O)c(OC)cc3c1[C@H](C2)N(C)CC3	20.6 µM (active)	–
CC1CNCCN1c1ccc(Cl)cc1 (stereo not given)	–	2.88% (inactive)
